# High-throughput results deposited in PubChem BioAssay by National Center for Advancing Translational Sciences (NCATS).
# MCF10A rerep – DNA re-replication induction in MCF 10a cells; MCF 10A DNA re-replication, Hoechst nuclear intensity, 48 h; AID 624296; Potency, µM (highest dose often 46.1 µM), without a hit: at the highest dose activity, positive = re-replication, hits mostly activators; 350,000 compounds, 2.9% hits; also: % of control where 0% means no effect; nearly all actives have a fitted effect of over 50% in size
# SW480 rerep – induces DNA re-replication in SW480 colon adenocarcinoma cells | SW480 DNA re-replication, Hoechst DNA content imaging, 48 h | Potency, µM (titrated, usually from 46.1 µM), for the others: at the top dose re-replication activation, usual class: activators | 340,000 compounds, 1.8% hits; also: % of control where 0% means no effect; nearly all actives have a fitted effect of over 55% in size
#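 DNA re-replication was detected as more nuclei of elevated Hoechst intensity after 48 hr exposure to compound (23 nL pinned per well of 250 cells).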
# KB-V1 cytotox – kills drug-selected multidrug resistant KB-V1 cells; KB-V1 MDR cells viability, CellTiter-Glo, 72 h; Potency, µM (series often up to 46.1 µM), hits mostly cytotoxic; 400,000 compounds, 3.4% hits; AID 1347076; also: % is scaled to controls: 0 for no effect and ±100 for the full control effect; nearly all actives have a fitted effect of over 60% in size
#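 Following 72 h at 37 degrees C with compound, KB-V1 cell viability was read by CellTiter-Glo luminescence, medium being phenol-red-free DMEM plus 10% FBS; concentration-response parameters came from normalized, curve-fitted qHTS data.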
# ELG1 DNA repair – inhibitors of ELG1-dependent DNA repair in HEK293T cells; Potency, µM (doses to about 46.1 µM), inactives show at the highest dose activity change, negative = inhibition, most hits filed as inhibitors; 330,000 compounds, 2.3% hits; HEK293T ELG1-luciferase reporter, luminescence, 16 h; DNA damage induced by 5-fluorouridine; AID 504467; also: % is scaled to controls: 0 for no effect and ±100 for the full control effect; nearly all actives have a fitted effect of over 55% in size
#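 Quantitative HTS, concentration-response format. 2,000 cells/well co-treated with 5-fluorouridine and compound, 16 hr in 5% CO2 at 37 °C; ONE-Glo luminescence read after 30 min.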
# KB-3-1 tox – KB-3-1 parental cell cytotoxicity; KB-3-1 viability, CellTiter-Glo ATP luminescence, 72 h; Potency, µM (top dose mostly 46.1 µM), hits mostly cytotoxic; 400,000 compounds, 1.4% hits; AID 1347075; also: % is scaled to controls: 0 for no effect and ±100 for the full control effect; nearly all actives have a fitted effect of over 60% in size
#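 Parental KB-3-1 adenocarcinoma cells in phenol-red-free DMEM with 10% FBS were pin-treated with compounds at several concentrations, incubated 72 h at 37 °C, and viability read by CellTiter-Glo luminescence; concentration-effect curves were fitted after normalization.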
# Active calls of the source: *; i = inactive; ? = inconclusive; nt = not tested or not shown; [ ] = remark or other dose. Rows were chosen to be rich in hits. Some 8.2% of all compounds tested hit in one or more screens of this group. Calls follow the shape of the dose curve; as a rule, active = well fitted curve in the direction sought with a large enough effect; inconclusive = small, poorly fitted or top-dose-only effect, or another doubt; inactive = no such curve, though single readings can be large; an effect the other way counts as inactive or inconclusive. Potency is read from the fitted curve at half-maximal effect.
SMILES,MCF10A rerep,SW480 rerep,KB-V1 cytotox,ELG1 DNA repair,KB-3-1 tox
CN(C)c1ccc(/C=C/c2ccnc3ccc4ccccc4c23)cc1,nt,nt,i,nt,1.6µM*
Cc1cc(C=O)c(C)n1-c1ccc(N2CCCCC2)c([N+](=O)[O-])c1,-2%,1%,?,-3%,?
Nc1nc(-c2ccc(Cl)cc2)nc(-c2ccc(Cl)cc2)n1,?,9%,i,0%,i
COC(=O)c1scc(-c2ccc(C)cc2)c1S(=O)(=O)Nc1cc(C)ccc1OC,nt,nt,i,nt,?
CCOc1ccccc1N1CCN(C(=O)CC(C)C)CC1,-1%,-6%,23µM*,-4%,i
COc1ccc(CCNC(=S)Nc2ccc(C(C)C)cc2)cc1,?,5%,23µM*,-17%,?
CCOC1=C2CN(S(=O)(=O)c3ccc(C)cc3)[C@H](c3ccccc3)C[C@@H]2N(S(=O)(=O)c2ccc(Br)cc2)[C@H](c2ccccc2)C1,nt,nt,i,nt,i
Cc1cccc(CNC(=O)c2cccc(NC(=O)N3CCSc4ncccc43)c2)c1,nt,nt,i,nt,i
COc1ccccc1NC(=O)Cn1nc(-c2ccc3c(c2)OCCO3)ccc1=O,0.92µM*,4%,i,-16%,i
O=C(Nc1ccc(N2CCN(C(=O)c3ccccc3)CC2)c(Cl)c1)c1ccc(Br)o1,?,14%,i,12µM*,?
CSCCC(NS(=O)(=O)c1ccccc1F)C(=O)N1CCCCCC1 (stereo unspecified),1%,-10%,i,10%,i
COc1ccc([N+](=O)[O-])cc1NC(=O)C(C)N(C)Cc1ccc(Br)cc1 (stereo unspecified),-4%,-1%,?,21µM*,i
O=C(CSc1ncn(-c2ccccc2)n1)Nc1nc2ccccc2s1,?,19%,18µM*,?,i
CN(Cc1cccc(F)c1)C(=O)c1ccc(S(=O)(=O)N2CCCCCC2)cc1,2%,6%,i,21µM*,i
C=CCOc1ccc(/C=C/C(=O)OCC(=O)NCc2ccco2)cc1,?,-21%,i,?,i
N#Cc1ccccc1Sc1ccccc1C(=O)OCC(N)=O,-7%,?,i,5%,i
CCCCn1c(N)c(N(CC(C)C)C(=O)CN2C(=O)NC3(CCC(C(C)(C)CC)CC3)C2=O)c(=O)[nH]c1=O (stereo unspecified),0%,11%,i,nt,i
COc1ccc(C2CC(c3ccccc3)=NN2C(=O)COC(=O)c2cccc(S(=O)(=O)N(C)C)c2)cc1 (stereo unspecified),-1%,-1%,3.7µM*,?,i
O=C(Nc1ccc(Oc2ccccc2)cc1)c1ccc2nc([C@@H]3O[C@H](CO)[C@H](O)[C@H](O)[C@H]3O)[nH]c2c1,nt,nt,i,nt,i
COc1ccc(C(c2c(O)ccc3ccccc23)N2CCOCC2)c(OC)c1 (stereo unspecified),3.3µM*,?,i,?,i
Cn1nnc2c(N3CCN(c4ccccc4Cl)CC3)ncnc21,nt,nt,i,nt,i
O=CNc1ccc2c(c1)Cc1cccc(NC=O)c1-2,-2%,1%,6.5µM*,nt,?
OC[C@@H]1CN(Cc2cccc(C(F)(F)F)c2)C[C@H](n2cnc3c(NCc4ccco4)ncnc32)O1,nt,nt,i,nt,i
CCN1CCN(c2ccc(NC(=O)COc3ccc([N+](=O)[O-])cc3)cc2)CC1,6%,-3%,i,13%,i
COc1cc(OC)c(/C=C/c2cc(/C=C/c3c(OC)cc(OC)cc3OC)[n+](C)c3ccccc23)c(OC)c1,nt,nt,i,nt,23µM*
SMILES,MCF10A rerep,SW480 rerep,KB-V1 cytotox,ELG1 DNA repair,KB-3-1 tox
CCCC(=O)NC1CCc2cc(OC)c(OC)c(OC)c2-c2ccc(OC)c(=O)cc21 (stereo unspecified),?,0.0046µM*,2.9µM*,nt,0.13µM*
CCCCS(=O)CC(O)COc1ccc(C(C)(C)C)cc1 (stereo unspecified),?,2%,21µM*,-2%,i
Cc1cccnc1Nc1nc(-c2ccccc2)cs1,10%,-66%,i,?,i
COc1ccc(NC(=O)c2oc3ccccc3c2NC(=O)C2CC2)cc1OC,18%,1%,?,16µM*,i
COc1ccccc1Oc1ccc(N/C=C/C(=O)c2ccc(C)o2)cc1,?,-4%,i,-20%,i
CC(=O)c1ccc(NS(=O)(=O)c2ccc(-c3cnc(C4CC4)o3)cc2)cc1,15%,-2%,?,11%,i
C#C[C@]1(O)CC[C@@H]2[C@H]3CCC4=CCCC[C@@H]4[C@@H]3CC[C@@]21C,10µM*,2%[20.6 µM],nt,nt,nt
CC(=O)N(CCc1ccccc1C)Cc1cc2ccc(C)cc2[nH]c1=O,?,5%,i,16µM*,i
COc1ccc(NC(=S)N2CCC(C(=O)c3ccc(OC)cc3)CC2)cc1,2%,?,i,23µM*,i
Cc1noc(C)c1NC(=O)N(C)C[C@H]1Oc2ccc(NC(=O)Nc3ccccc3)cc2C(=O)N([C@H](C)CO)C[C@@H]1C,1%,-5%,i,?,i
Cc1ccc(C)c(OCCCCn2ccnc2)c1,2%,?,?,-1%,i
CCOc1ccc(C(=O)/C=C/c2ccc(OC)c(OC)c2)cc1,?,?,?,-1%,i
Nc1ccc(-c2nc3c(ccc4ccccc43)[nH]2)cc1,23µM*,1%,i,?,i
Nc1cc(Cl)cc2c1-c1ccc(Cl)cc1C2,?,10%,?,nt,?
COc1ccccc1-c1ccc(/C=C2/C=C(C)OC2=O)o1,21µM*,?,i,9%,i
COc1ccc(N(C)S(=O)(=O)c2cccc(C(=O)N3CCN(c4cccc(C)c4C)CC3)c2)cc1,12%,28%,i,nt,16µM*
COc1cc(NC(=O)N2CCNC2=O)cc(C(=O)Nc2cccc(C(F)(F)F)c2)c1,2.1µM*,5.2µM*,i,?,10µM*
CCCn1nc(NC(=O)c2ccco2)c2cc3ccc(C)cc3nc21,?,13µM*,i,?,i
C=C(C)COc1ccc(-c2[nH]ncc2-c2ccc(OC)cc2)c(O)c1,?,13%,i,?,i
CC(C)N1CCc2c(sc(NC(=O)c3ccc(C(=O)c4ccccc4)cc3)c2C(N)=O)C1,16µM*,?,i,?,i
Cc1ccc(S(=O)(=O)CC(=O)Nc2ccc(S(=O)(=O)Nc3onc(C)c3C)cc2)cc1,-1%,10µM*,i,7%,i
O=[N+]([O-])c1ccc(O)c(-c2cc(C(F)(F)F)nc(-c3ccccc3)n2)c1,?,15%,?,?,1.5µM*
